Results published in PubChem BioAssay (EPA / NIEHS).
Calls of active or inactive are those of the source. Rule for the calls: active = hit-call score of the fitted dose curve at least 0.9, where 1 is the maximum; inactive = score below 0.9.

Experiments:
Details in all cases: mRNA level, 48 h; actives raise or lower the signal
[1] = read-out: Glutathione S-Transferase (GSTA2), GSTA2 (gene 2939); test: LTEA_HepaRG_GSTA2: Life Technologies and Expression Analysis (LTEA) Assay for Glutathione S-Transferase (GSTA2) using HepaRG (AID 2283497)
In short: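 HepaRG, 48 h dosing, 8-pt half-log CRC from 100 uM, 0.5% DMSO vehicle, n=2; RNA → Fluidigm TaqMan qRT-PCR; GSTA2 vs ACTB/GAPDH/POLR2A; gain/loss fit vs DMSO.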

[2] = read-out: Glutamate-cysteine ligase catalytic (GCLC), GCLC (gene 2729); test: LTEA_HepaRG_GCLC: Life Technologies and Expression Analysis (LTEA) Assay for Glutamate-cysteine ligase catalytic (GCLC) using HepaRG (AID 2283498)
In short: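 Read-out is GCLC transcript level by Fluidigm-based TaqMan qRT-PCR, normalized to three housekeeping genes and fitted in both directions relative to 0.5% DMSO. Human HepaRG cells received chemicals for 48 h, up to 100 uM.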

[3] = read-out: growth arrest and DNA damage 45 (GADD45G), GADD45G (gene 10912); test: LTEA_HepaRG_GADD45G: Life Technologies and Expression Analysis (LTEA) Assay for growth arrest and DNA damage 45 (GADD45G) using HepaRG (AID 2283499)
In short: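 Concentration-response in HepaRG: 48 h dosing, 0.5% DMSO, highest level 100 uM. GADD45G expression by qRT-PCR, normalised to endogenous controls; bidirectional fit to DMSO.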

[4] = read-out: Glutamate-cysteine ligase regulatory (GCLM), GCLM (gene 2730); test: LTEA_HepaRG_GCLM: Life Technologies and Expression Analysis (LTEA) Assay for Glutamate-cysteine ligase regulatory (GCLM) using HepaRG (AID 2283500)
In short: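 Differentiated human HepaRG cells exposed 48 h in serum-free induction medium to 8-point half-log concentrations (top 100 uM, 0.5% DMSO), in duplicate. GCLM mRNA quantified by qRT-PCR, normalized to ACTB, GAPDH, POLR2A; bidirectional fitting versus DMSO.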

[5] = read-out: Glutathione S-transferase M3 (GSTM3), GSTM3 (gene 2947); test: LTEA_HepaRG_GSTM3: Life Technologies and Expression Analysis (LTEA) Assay for Glutathione S-transferase M3 (GSTM3) using HepaRG (AID 2283501)
In short: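 Expression of GSTM3 is determined by qRT-PCR in human liver HepaRG cells treated 48 h with an 8-point half-log range from 100 uM in 0.5% DMSO.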

[6] = read-out: Heat shock 70 kDa protein 1 (HSPA1A), gene 3303; test: LTEA_HepaRG_HSPA1A: Life Technologies and Expression Analysis (LTEA) Assay for Heat shock 70 kDa protein 1 (HSPA1A) using HepaRG (AID 2283502)
In short: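 Differentiated human HepaRG cells in serum-free induction medium were exposed in duplicate for 48 h to eight concentrations (top 100 uM, half-log steps, 0.5% DMSO). HSPA1A mRNA was quantified by qRT-PCR, normalized to ACTB, GAPDH and POLR2A, and fitted bidirectionally against DMSO.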

[7] = read-out: Hypoxia-inducible factor 1-alpha (Homo sapiens) (UniProt Q16665); test: LTEA_HepaRG_HIF1A: Life Technologies and Expression Analysis (LTEA) Assay for Hypoxia-inducible factor 1 (HIF1A) Trancription factor using HepaRG (AID 2283503);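 note: HIF1A transcript by TaqMan qRT-PCR normalized to ACTB GAPDH and POLR2A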
In short: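 HepaRG, 48 h exposure, 8-pt half-log series from 100 uM, 0.5% DMSO vehicle, duplicates. Readout: HIF1A transcript by qRT-PCR (Fluidigm array), housekeeping-normalised. Bidirectional curve fit vs DMSO baseline.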

[8] = read-out: 3-Hydroxy-3-Methylglutaryl-CoA Synthase 2 (HMGCS2), HMGCS2 (gene 3158); test: LTEA_HepaRG_HMGCS2: Life Technologies and Expression Analysis (LTEA) Assay for 3-Hydroxy-3-Methylglutaryl-CoA Synthase 2 (HMGCS2) using HepaRG (AID 2283504)
In short: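 This steatosis marker was read as HMGCS2 mRNA change in HepaRG cells treated 48 h with up to 100 uM chemical. Normalisation used housekeeping genes; activity in either direction was fitted relative to 0.5% DMSO vehicle.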

[9] = read-out: Intercellular Adhesion Molecule 1 (ICAM1), ICAM1 (gene 3383); test: LTEA_HepaRG_ICAM1: Life Technologies and Expression Analysis (LTEA) Assay for Intercellular Adhesion Molecule 1 (ICAM1) using HepaRG (AID 2283507)
In short: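 Using the human liver line HepaRG, compounds are tested in duplicate over 48 h at concentrations up to 100 uM. Expression is determined by TaqMan qRT-PCR, normalized to endogenous controls, and analysed relative to 0.5% DMSO vehicle.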

[10] = read-out: Cytochrome P450 7A1 (Homo sapiens) (UniProt P22680); test: LTEA_HepaRG_CYP7A1: Life Technologies and Expression Analysis (LTEA) Assay for Cytochrome P450 7A1 (CYP7A1) using HepaRG (AID 2283496)
In short: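 Gene expression endpoint in human HepaRG liver cells treated for 48 h with test chemicals (up to 100 uM, 0.5% DMSO). Values come from bidirectional concentration-response fitting versus DMSO.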

Hypoxia-inducible factor 1-alpha (Homo sapiens), sequence (Q16665 whole entry, looked up): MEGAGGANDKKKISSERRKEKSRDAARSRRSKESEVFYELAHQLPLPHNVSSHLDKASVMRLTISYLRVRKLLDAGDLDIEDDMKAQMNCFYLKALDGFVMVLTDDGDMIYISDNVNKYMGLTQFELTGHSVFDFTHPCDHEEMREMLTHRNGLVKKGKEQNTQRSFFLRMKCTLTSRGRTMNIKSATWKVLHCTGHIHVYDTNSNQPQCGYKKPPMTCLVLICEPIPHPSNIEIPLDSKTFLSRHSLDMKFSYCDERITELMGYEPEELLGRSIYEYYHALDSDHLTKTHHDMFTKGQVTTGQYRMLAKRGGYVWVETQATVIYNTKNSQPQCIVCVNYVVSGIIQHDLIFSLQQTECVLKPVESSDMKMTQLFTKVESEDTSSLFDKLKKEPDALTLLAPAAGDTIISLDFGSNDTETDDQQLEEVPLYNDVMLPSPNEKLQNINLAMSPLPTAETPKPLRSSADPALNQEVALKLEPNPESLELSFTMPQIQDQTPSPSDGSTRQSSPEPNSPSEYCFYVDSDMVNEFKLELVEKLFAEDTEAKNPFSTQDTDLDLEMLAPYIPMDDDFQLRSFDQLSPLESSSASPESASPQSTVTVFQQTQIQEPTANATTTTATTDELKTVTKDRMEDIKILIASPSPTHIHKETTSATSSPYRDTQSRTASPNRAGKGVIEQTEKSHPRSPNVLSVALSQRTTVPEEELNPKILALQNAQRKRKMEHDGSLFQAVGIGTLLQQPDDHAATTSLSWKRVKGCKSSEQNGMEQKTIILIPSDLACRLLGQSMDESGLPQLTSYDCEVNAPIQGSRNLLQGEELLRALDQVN

Oc1c(Cl)cc(Cl)cc1Cl
outcome [1]: inactive | outcome [2]: inactive | outcome [3]: inactive | outcome [4]: inactive | outcome [5]: inactive | outcome [6]: inactive | outcome [7]: inactive | outcome [8]: inactive | outcome [9]: inactive

CCCCCCCCCCCCc1cccc(S(=O)(=O)O)c1
outcome [10]: inactive | outcome [1]: inactive | outcome [2]: inactive | outcome [3]: inactive | outcome [4]: inactive | outcome [5]: inactive | AC50 [6]: 59.4 µM (active) | AC50 [7]: 16.5 µM (active) | AC50 [8]: 37.9 µM (active) | outcome [9]: inactive

CC(C)(C)c1ccccc1O
outcome [10]: inactive | outcome [1]: inactive | outcome [2]: inactive | outcome [3]: inactive | outcome [4]: inactive | outcome [5]: inactive | outcome [6]: inactive | outcome [7]: inactive | outcome [8]: inactive | outcome [9]: inactive

CC(C)O.CC(C)O.OCCN(CCO)CCO.OCCN(CCO)CCO.[Ti]
outcome [10]: inactive | outcome [1]: inactive | outcome [2]: inactive | outcome [3]: inactive | outcome [4]: inactive | outcome [5]: inactive | outcome [6]: inactive | outcome [7]: inactive | outcome [8]: inactive | outcome [9]: inactive

COc1ccccc1N
outcome [10]: inactive | outcome [1]: inactive | outcome [2]: inactive | outcome [3]: inactive | outcome [4]: inactive | outcome [5]: inactive | outcome [6]: inactive | outcome [7]: inactive | outcome [8]: inactive | outcome [9]: inactive

CN(C)C(=S)S
outcome [1]: inactive | outcome [2]: inactive | outcome [3]: inactive | outcome [4]: inactive | outcome [5]: inactive | outcome [6]: inactive | outcome [7]: inactive | outcome [8]: inactive | outcome [9]: inactive

Oc1cc(Cl)c(Cl)cc1Cl
outcome [10]: inactive | outcome [1]: inactive | outcome [2]: inactive | outcome [3]: inactive | outcome [4]: inactive | outcome [6]: inactive | outcome [7]: inactive | outcome [8]: inactive | outcome [9]: inactive

Clc1cccc(Cl)c1Cl
outcome [10]: inactive | outcome [1]: inactive | outcome [2]: inactive | outcome [3]: inactive | outcome [4]: inactive | outcome [5]: inactive | outcome [6]: inactive | outcome [7]: inactive | outcome [8]: inactive | outcome [9]: inactive

OCCN(CCO)CCO
outcome [10]: inactive | outcome [1]: inactive | outcome [2]: inactive | outcome [3]: inactive | outcome [4]: inactive | outcome [5]: inactive | outcome [6]: inactive | outcome [7]: inactive | outcome [8]: inactive | outcome [9]: inactive

N#Cc1cccnc1
outcome [10]: inactive | outcome [1]: inactive | outcome [2]: inactive | outcome [3]: inactive | outcome [4]: inactive | outcome [5]: inactive | outcome [6]: inactive | outcome [7]: inactive | outcome [8]: inactive | outcome [9]: inactive

Clc1cccc(Cl)c1
outcome [10]: inactive | outcome [1]: inactive | outcome [2]: inactive | outcome [3]: inactive | outcome [4]: inactive | outcome [5]: inactive | outcome [6]: inactive | outcome [7]: inactive | outcome [8]: inactive | outcome [9]: inactive

Cc1cc(C)cc(C)c1
outcome [10]: inactive | outcome [1]: inactive | outcome [2]: inactive | outcome [3]: inactive | outcome [4]: inactive | outcome [5]: inactive | outcome [6]: inactive | outcome [7]: inactive | outcome [8]: inactive | outcome [9]: inactive

O=C(O)C1(c2ccc3c(c2)OC[C@H](Cc2ccc(-c4ccccc4)cc2)[C@H]3O)CCCC1
outcome [10]: inactive | AC50 [1]: 80.1 µM (active) | AC50 [2]: 75.6 µM (active) | outcome [3]: inactive | outcome [4]: inactive | outcome [5]: inactive | AC50 [6]: 78.2 µM (active) | AC50 [7]: 82.3 µM (active) | outcome [8]: inactive | AC50 [9]: 64.4 µM (active)

O=C(N[C@H]1CN2CCC1CC2)c1ccc2c(c1)OCCO2
outcome [10]: inactive | outcome [1]: inactive | outcome [2]: inactive | outcome [3]: inactive | AC50 [4]: 0.112 µM (active) | outcome [5]: inactive | outcome [6]: inactive | outcome [7]: inactive | outcome [8]: inactive | outcome [9]: inactive
